Experimental data reported in the supplement of paper PMC8728848.
Many of the other results were omitted from the sample, so the strongest signals are more common in it than they were.

Key:
Assay in all cases: glycan array binding signal (z-score within array); higher = stronger binding
Details in all cases: glycan notation: IUPAC condensed, linker removed
[1] = molecular target: Gal(b1-4)GlcNAc(b1-3)Gal(b1-4)GlcNAc(b1-2)Man(a1-3)[Gal(b1-4)GlcNAc(b1-3)Gal(b1-4)GlcNAc(b1-2)Man(a1-6)]Man(b1-4)GlcNAc(b1-4)[Fuc(a1-6)]GlcNAc
How it was run: (§1)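 Columns mapping to the same glycan were averaged after glycan names were converted to IUPAC-condensed notation. The data come from 3228 arrays in the Consortium for Functional Glycomics database, limited to those with an available protein sequence. Binding is reported as a within-array Z-score averaged across arrays of one protein sequence and across linkers.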

[2] = molecular target: Gal(b1-4)GlcNAc(b1-3)Gal(b1-4)GlcNAc(b1-3)Gal(b1-4)GlcNAc
How it was run: as §1

[3] = molecular target: Gal(b1-4)GlcNAc(b1-3)Gal(b1-4)GlcNAc(b1-3)Gal(b1-4)GlcNAc(b1-2)Man(a1-3)[Gal(b1-4)GlcNAc(b1-3)Gal(b1-4)GlcNAc(b1-3)Gal(b1-4)GlcNAc(b1-2)Man(a1-6)]Man(b1-4)GlcNAc(b1-4)GlcNAc
How it was run: as §1

[4] = molecular target: Gal(b1-4)GlcNAc(b1-3)Gal(b1-4)GlcNAc(b1-3)Gal(b1-4)GlcNAc(b1-2)Man(a1-3)[Gal(b1-4)GlcNAc(b1-3)Gal(b1-4)GlcNAc(b1-3)Gal(b1-4)GlcNAc(b1-2)Man(a1-6)]Man(b1-4)GlcNAc(b1-4)[Fuc(a1-6)]GlcNAc
How it was run: as §1

[5] = molecular target: Gal(b1-4)GlcNAc(b1-3)Gal(b1-4)GlcNAc(b1-3)Gal(b1-4)GlcNAc(b1-3)Gal(b1-4)GlcNAc(b1-2)Man(a1-3)[Gal(b1-4)GlcNAc(b1-3)Gal(b1-4)GlcNAc(b1-3)Gal(b1-4)GlcNAc(b1-3)Gal(b1-4)GlcNAc(b1-2)Man(a1-6)]Man(b1-4)GlcNAc(b1-4)[Fuc(a1-6)]GlcNAc
How it was run: as §1

[6] = molecular target: Gal(b1-4)GlcNAc(b1-3)Gal(b1-4)GlcNAc(b1-3)Gal(b1-4)GlcNAc(b1-3)Gal(b1-4)GlcNAc(b1-3)Gal(b1-4)GlcNAc(b1-2)Man(a1-3)[Gal(b1-4)GlcNAc(b1-3)Gal(b1-4)GlcNAc(b1-3)Gal(b1-4)GlcNAc(b1-3)Gal(b1-4)GlcNAc(b1-3)Gal(b1-4)GlcNAc(b1-2)Man(a1-6)]Man(b1-4)GlcNAc(b1-4)GlcNAc
How it was run: as §1

[7] = molecular target: Gal(b1-4)GlcNAc(b1-3)Gal(b1-4)GlcNAc(b1-3)Gal(b1-4)GlcNAc(b1-3)Gal(b1-4)GlcNAc(b1-3)Gal(b1-4)GlcNAc(b1-3)Gal(b1-4)GlcNAc(b1-2)Man(a1-3)[Gal(b1-4)GlcNAc(b1-3)Gal(b1-4)GlcNAc(b1-3)Gal(b1-4)GlcNAc(b1-3)Gal(b1-4)GlcNAc(b1-3)Gal(b1-4)GlcNAc(b1-3)Gal(b1-4)GlcNAc(b1-2)Man(a1-6)]Man(b1-4)GlcNAc(b1-4)GlcNAc
How it was run: as §1

[8] = molecular target: Gal(b1-4)GlcNAc(b1-3)Gal(b1-4)GlcNAc(b1-3)[Gal(b1-4)GlcNAc(b1-3)Gal(b1-4)GlcNAc(b1-6)]GalNAc
How it was run: as §1

[9] = molecular target: Gal(b1-4)GlcNAc(b1-6)GalNAc
How it was run: as §1

[10] = molecular target: Gal3S4S(b1-4)GlcNAc
How it was run: as §1

[11] = molecular target: Gal4S6S(b1-4)GlcNAc
How it was run: as §1

[12] = molecular target: GalNAc6S(b1-4)GlcNAc
How it was run: as §1

[13] = molecular target: GlcNAc6S(b1-3)Gal(b1-4)GlcNAc
How it was run: as §1

[14] = molecular target: Man(a1-2)Man(a1-3)[Man(a1-2)Man(a1-6)]Man
How it was run: as §1

[15] = molecular target: Man(a1-2)Man(a1-3)[Man(a1-2)Man(a1-6)]Man(a1-6)[Man(a1-2)Man(a1-2)Man(a1-3)]Man(b1-4)GlcNAc(b1-4)GlcNAc
How it was run: as §1

[16] = molecular target: Man(b1-4)GlcNAc
How it was run: as §1

[17] = molecular target: Neu5Ac(a2-3)Gal
How it was run: as §1

[18] = molecular target: Neu5Ac(a2-3)Gal(b1-3)GlcNAc(b1-4)Gal(b1-4)Glc
How it was run: as §1

[19] = molecular target: Neu5Ac(a2-3)Gal(b1-3)[GlcNAc(b1-6)]GalNAc
How it was run: as §1

[20] = molecular target: Neu5Ac(a2-3)Gal(b1-4)Glc
How it was run: as §1

[21] = molecular target: Neu5Ac(a2-3)Gal(b1-4)GlcNAc(b1-2)Man(a1-3)[Neu5Ac(a2-6)Gal(b1-4)GlcNAc(b1-2)Man(a1-6)]Man(b1-4)GlcNAc(b1-4)GlcNAc
How it was run: as §1

[22] = molecular target: Neu5Ac(a2-3)Gal(b1-4)GlcNAc(b1-6)[Gal(b1-3)]GalNAc
How it was run: as §1

[23] = molecular target: Neu5Ac(a2-3)[Neu5Ac(a2-6)]GalNAc
How it was run: as §1

[24] = molecular target: Neu5Ac(a2-6)Gal(b1-4)GlcNAc(b1-2)Man(a1-3)[Gal(b1-4)GlcNAc(b1-2)Man(a1-6)]Man(b1-4)GlcNAc(b1-4)GlcNAc
How it was run: as §1

[25] = molecular target: Neu5Gc(a2-3)Gal(b1-4)GlcNAc(b1-3)Gal(b1-4)GlcNAc(b1-2)Man(a1-3)[Neu5Gc(a2-3)Gal(b1-4)GlcNAc(b1-3)Gal(b1-4)GlcNAc(b1-2)Man(a1-6)]Man(b1-4)GlcNAc(b1-4)GlcNAc
How it was run: as §1

B1: PX14343H-pdi-506-26-506 (Parabacteroides distasonis) (protein)
chain: QPTGTMTTDSKLTSKESALALTNSAYLKNTVFNKMTPGWGCNTILLLEYMTGKATSENSQSNYKDFQDLLVSDRSLYIEDWWQDCYAGIANCNLALQKLGEFENLDASLVNGYMAEVKFMRALYYFYLVRIFGDVPKITTVQSELGELQVSRAPVKEIYDEIIIPDLLEAEQSDLAFSDHTGRVSMGAVKALLADVYLTYAGYPLQGGKSYYAESAKRSLEVIKSNEYTLFTDYESLRLPSQNNKGEFIYQVQFSLNKRHNESVRIFLPSRSGISAYDLEYGSLIPTKEFVESFEKGDKRTEEKQYFFTNYKGHPSKFSPGAAELEFMDLNGYYIYKFFDQVAVDNTAKSDLNWSVYRYTDVLLMYAEAQVNADGTPNQQSIDIVNQIRGRAGLAPFKQTNASAFLEEVWDQRYFDLCYENKMWFDMLRTRKIRDDKSGEYVDFIGYKTNWGKVYTETQLLFPIPLSERQANPNLTQNQGY
Q: B1 was tested. Which “glycan array binding signal (z-score)” value [1] did it give?
A: 6.92

Q: What about the “glycan array binding signal (z-score)” value [2] of the same binder?
A: -0.114

Q: What about the “glycan array binding signal (z-score)” value [3] of the same binder?
A: 3.24

Q: And the “glycan array binding signal (z-score)” value [4]?
A: 6.72

Q: What about the “glycan array binding signal (z-score)” value [5] of the same binder?
A: 0.292

Q: What about the “glycan array binding signal (z-score)” value [6] of the same binder?
A: 0.552

Q: And the “glycan array binding signal (z-score)” value [7]?
A: 4.45

Q: What about the “glycan array binding signal (z-score)” value [8] of the same binder?
A: 0.311

Q: What about the “glycan array binding signal (z-score)” value [9] of the same binder?
A: -0.235

Q: What about the “glycan array binding signal (z-score)” value [10] of the same binder?
A: -0.293

Q: And the “glycan array binding signal (z-score)” value [11]?
A: -0.505

Q: And the “glycan array binding signal (z-score)” value [12]?
A: 0.278

Q: And the “glycan array binding signal (z-score)” value [13]?
A: -0.337

Q: What about the “glycan array binding signal (z-score)” value [14] of the same binder?
A: -0.49

Q: And the “glycan array binding signal (z-score)” value [15]?
A: -0.329

Q: What about the “glycan array binding signal (z-score)” value [16] of the same binder?
A: -0.406

Q: What about the “glycan array binding signal (z-score)” value [17] of the same binder?
A: -0.52

Q: What about the “glycan array binding signal (z-score)” value [18] of the same binder?
A: -0.388

Q: And the “glycan array binding signal (z-score)” value [19]?
A: -0.522

Q: What about the “glycan array binding signal (z-score)” value [20] of the same binder?
A: -0.335

Q: And the “glycan array binding signal (z-score)” value [21]?
A: 4.89

Q: What about the “glycan array binding signal (z-score)” value [22] of the same binder?
A: -0.127

Q: What about the “glycan array binding signal (z-score)” value [23] of the same binder?
A: -0.483

Q: And the “glycan array binding signal (z-score)” value [24]?
A: 2.9

Q: And the “glycan array binding signal (z-score)” value [25]?
A: -0.486
